Reference: PubChem BioAssay (NCI)
Several values for one entry are separate records, joined by “and”; a condition that tells them apart may be missing. Identical values can stand only once. About 79,000 compounds went through this panel and 15% of them were active in at least one assay; those are over-represented in the sample as a whole. Values without a mark were called inactive. Activity calls are given as the source filed them. No stated cut-off is given here; in the data, active means growth inhibition above about 70%; inactive means the rest.

Assay: NCI Yeast Anticancer Drug Screen. Data for the CLN2oe strain (AID 163);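 further: 0% = growth of vehicle-only control cultures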
Conditions: S. cerevisiae CLN2oe strain, active compounds read high
Experimental: Growth inhibition of yeast strains with defined genetic alterations is measured as a screen for potential anti-cancer activity. Selected strains with alterations in DNA damage repair or cell cycle control were exposed to compounds and growth inhibition was measured relative to vehicle treated controls. The strain used in this assay is CLN2oe

## CN(C)CCOC1(Cc2ccc(Cl)cc2Cl)CCC(C(C)(C)C)CC1 (stereo not given)
At 1.2 µM
  growth inhibition: -9% and -8%
At 3.7 µM
  growth inhibition: -8%
At 11.0 µM
  growth inhibition: 99% (active) and 81% (active)
At 33.0 µM
  growth inhibition: 98% (active)
At 100.0 µM
  growth inhibition: 97% (active) and 99% (active)

## CC1=C(SCc2ccccc2)C(=O)c2ccccc2C1=O
At 1.2 µM
  growth inhibition: -44%
At 3.7 µM
  growth inhibition: -22%
At 11.0 µM
  growth inhibition: -27%
At 33.0 µM
  growth inhibition: 63%
At 100.0 µM
  growth inhibition: 80% (active)

## COc1cc2ccnc(-c3c4ccccc4c(N)c4c(OC)c(OC)ccc34)c2cc1OC
At 1.2 µM
  growth inhibition: -1%
At 3.7 µM
  growth inhibition: 7%
At 11.0 µM
  growth inhibition: 9%
At 33.0 µM
  growth inhibition: 17%
At 100.0 µM
  growth inhibition: 37%

## CNCCCNc1c2ccccc2nc2cccc([N+](=O)[O-])c12
At 1.2 µM
  growth inhibition: -1%
At 3.7 µM
  growth inhibition: 28%
At 11.0 µM
  growth inhibition: 80% (active)
At 33.0 µM
  growth inhibition: 93% (active)
At 100.0 µM
  growth inhibition: 97% (active)

## C[C@]12CC[C@H](O)CC1=CC[C@@H]1C2CC[C@]2(C)C(=O)NC(=O)CC12 (stereo not given in full)
At 1.2 µM
  growth inhibition: -36%
At 3.7 µM
  growth inhibition: -45%
At 11.0 µM
  growth inhibition: -48%
At 33.0 µM
  growth inhibition: 67%
At 100.0 µM
  growth inhibition: 91% (active)

## Cc1c(-c2ccccn2)ccc2ccccc12
At 1.2 µM
  growth inhibition: -10%
At 3.7 µM
  growth inhibition: -3%
At 11.0 µM
  growth inhibition: -7%
At 33.0 µM
  growth inhibition: -12%
At 100.0 µM
  growth inhibition: -4%

## CCOc1ccccc1N=Cc1c2ccccc2cc2ccccc12
At 1.2 µM
  growth inhibition: 18%
At 3.7 µM
  growth inhibition: 36%
At 11.0 µM
  growth inhibition: 97% (active)
At 33.0 µM
  growth inhibition: 98% (active)
At 100.0 µM
  growth inhibition: 97% (active)

## COc1ccc2c(c1)n([O-])c1ccccc1[n+]2=O
At 1.2 µM
  growth inhibition: -4%
At 3.7 µM
  growth inhibition: -7%
At 11.0 µM
  growth inhibition: -2%
At 33.0 µM
  growth inhibition: 25%
At 100.0 µM
  growth inhibition: 75% (active)
